According to the supplement of paper PMC8975748:
Where a name gives a salt, the structure may show the parent alone. ± gives the standard deviation of the averaged measurements.

Experiments:
[1] = system: Saccharomyces cerevisiae BY4741 SeMeCo community; assay: mean cell size (pixel area) (pixels); higher = larger cells; settings: 10 µM; 24 h; SM minimal medium
Summary of the method: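 A four-plasmid fluorescent Saccharomyces cerevisiae BY4741 community was tested; each plasmid complements one auxotrophy and carries a fluorescent marker. An overnight preculture at OD600 = 1.0 was diluted to OD600 = 0.3, and 70 µl was added to 384-well plates acoustically predosed with drug (final 10 µM) in SM medium for 24 h. Cells were fixed with paraformaldehyde and imaged by automated confocal microscopy, with analysis in Harmony. Mean cell pixel area per well is averaged over 3 replicates. Same SeMeCo high-content imaging drug screen: Selleck FDA-approved drugs at 10 µM, 24 h in SM medium, 384-well plates, 3 replicates.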

[2] = system: Saccharomyces cerevisiae BY4741 SeMeCo community; assay: z-score of prototroph abundance vs DMSO median; higher = larger share of this subpopulation than in DMSO controls; settings: 10 µM; 24 h; SM minimal medium; subpopulation (auxotrophy): Prototroph
Summary of the method: (§1)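 Four plasmids, each restoring a single auxotrophy and encoding a distinct fluorescent protein, were carried by a Saccharomyces cerevisiae BY4741 community. After overnight growth to OD600 1.0 and dilution to 0.3, 70 µl per well was grown for 24 h in minimal SM medium on 384-well plates acoustically predosed with library drugs at 10 µM final. Following paraformaldehyde fixation, automated confocal microscopy was used, with single-auxotroph fluorescent strains defining thresholds and autofluorescence correction. Subpopulation abundance was then scored as a z-score against the vehicle-well median.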

[3] = system: Saccharomyces cerevisiae BY4741 SeMeCo community; assay: z-score of subpopulation abundance vs DMSO median, subpopulation auxotrophic for L; higher = larger share of this subpopulation than in DMSO controls; settings: 10 µM; 24 h; SM minimal medium; subpopulation (auxotrophy): L
Summary of the method: as §1

[4] = system: Saccharomyces cerevisiae BY4741 SeMeCo community; assay: z-score of subpopulation abundance vs DMSO median, subpopulation auxotrophic for U; higher = larger share of this subpopulation than in DMSO controls; settings: 10 µM; 24 h; SM minimal medium; subpopulation (auxotrophy): U
Summary of the method: as §1

[5] = system: Saccharomyces cerevisiae BY4741 SeMeCo community; assay: z-score of subpopulation abundance vs DMSO median, subpopulation auxotrophic for H; higher = larger share of this subpopulation than in DMSO controls; settings: 10 µM; 24 h; SM minimal medium; subpopulation (auxotrophy): H
Summary of the method: as §1

[6] = system: Saccharomyces cerevisiae BY4741 SeMeCo community; assay: z-score of subpopulation abundance vs DMSO median, subpopulation auxotrophic for LU; higher = larger share of this subpopulation than in DMSO controls; settings: 10 µM; 24 h; SM minimal medium; subpopulation (auxotrophy): LU
Summary of the method: as §1

[7] = system: Saccharomyces cerevisiae BY4741 SeMeCo community; assay: z-score of subpopulation abundance vs DMSO median, subpopulation auxotrophic for LM; higher = larger share of this subpopulation than in DMSO controls; settings: 10 µM; 24 h; SM minimal medium; subpopulation (auxotrophy): LM
Summary of the method: as §1

[8] = system: Saccharomyces cerevisiae BY4741 SeMeCo community; assay: z-score of subpopulation abundance vs DMSO median, subpopulation auxotrophic for HM; higher = larger share of this subpopulation than in DMSO controls; settings: 10 µM; 24 h; SM minimal medium; subpopulation (auxotrophy): HM
Summary of the method: as §1

[9] = system: Saccharomyces cerevisiae BY4741 SeMeCo community; assay: z-score of subpopulation abundance vs DMSO median, subpopulation auxotrophic for HU; higher = larger share of this subpopulation than in DMSO controls; settings: 10 µM; 24 h; SM minimal medium; subpopulation (auxotrophy): HU
Summary of the method: as §1

[10] = system: Saccharomyces cerevisiae BY4741 SeMeCo community; assay: z-score of subpopulation abundance vs DMSO median, subpopulation auxotrophic for UM; higher = larger share of this subpopulation than in DMSO controls; settings: 10 µM; 24 h; SM minimal medium; subpopulation (auxotrophy): UM
Summary of the method: as §1

[11] = system: Saccharomyces cerevisiae BY4741 SeMeCo community; assay: z-score of subpopulation abundance vs DMSO median, subpopulation auxotrophic for HL; higher = larger share of this subpopulation than in DMSO controls; settings: 10 µM; 24 h; SM minimal medium; subpopulation (auxotrophy): HL
Summary of the method: as §1

[12] = system: Saccharomyces cerevisiae BY4741 SeMeCo community; assay: z-score of subpopulation abundance vs DMSO median, subpopulation auxotrophic for HLU; higher = larger share of this subpopulation than in DMSO controls; settings: 10 µM; 24 h; SM minimal medium; subpopulation (auxotrophy): HLU
Summary of the method: as §1

[13] = system: Saccharomyces cerevisiae BY4741 SeMeCo community; assay: z-score of subpopulation abundance vs DMSO median, subpopulation auxotrophic for HLM; higher = larger share of this subpopulation than in DMSO controls; settings: 10 µM; 24 h; SM minimal medium; subpopulation (auxotrophy): HLM
Summary of the method: as §1

[14] = system: Saccharomyces cerevisiae BY4741 SeMeCo community; assay: z-score of subpopulation abundance vs DMSO median, subpopulation auxotrophic for HUM; higher = larger share of this subpopulation than in DMSO controls; settings: 10 µM; 24 h; SM minimal medium; subpopulation (auxotrophy): HUM
Summary of the method: as §1

[15] = system: Saccharomyces cerevisiae BY4741 SeMeCo community; assay: z-score of subpopulation abundance vs DMSO median, subpopulation auxotrophic for LUM; higher = larger share of this subpopulation than in DMSO controls; settings: 10 µM; 24 h; SM minimal medium; subpopulation (auxotrophy): LUM
Summary of the method: as §1

[16] = system: Saccharomyces cerevisiae BY4741 SeMeCo community; assay: z-score of subpopulation abundance vs DMSO median, subpopulation auxotrophic for HLUM; higher = larger share of this subpopulation than in DMSO controls; settings: 10 µM; 24 h; SM minimal medium; subpopulation (auxotrophy): HLUM
Summary of the method: as §1

[17] = system: Saccharomyces cerevisiae BY4741 SeMeCo community; assay: z-score of subpopulation abundance vs DMSO median, subpopulation auxotrophic for M; higher = larger share of this subpopulation than in DMSO controls; settings: 10 µM; 24 h; SM minimal medium; subpopulation (auxotrophy): M
Summary of the method: as §1

| Structure (SMILES) | mean cell size [1] | z-score of prototroph abundance [2] | z-score of subpopulation abundance [3] | z-score of subpopulation abundance [4] | z-score of subpopulation abundance [5] | z-score of subpopulation abundance [6] | z-score of subpopulation abundance [7] | z-score of subpopulation abundance [8] | z-score of subpopulation abundance [9] | z-score of subpopulation abundance [10] | z-score of subpopulation abundance [11] | z-score of subpopulation abundance [12] | z-score of subpopulation abundance [13] | z-score of subpopulation abundance [14] | z-score of subpopulation abundance [15] | z-score of subpopulation abundance [16] | z-score of subpopulation abundance [17] |
| --- | --- | --- | --- | --- | --- | --- | --- | --- | --- | --- | --- | --- | --- | --- | --- | --- | --- |
| Clc1ccc(CCC(Cn2ccnc2)Sc2c(Cl)cccc2Cl)cc1 (configuration not stated) [Butoconazole nitrate] | 12.5 ± 0.15 | -7.6 | -1.91 | 1.85 | 30.8 | 1.13 | -0.84 | 1.46 | 13.3 | 0.67 | 14.5 | 12.5 | 20.2 | 5.03 | 0.2 | 20.4 | – |
| N[C@@H](C(=O)N[C@@H]1C(=O)N2C(C(=O)O)=C(Cl)CS[C@H]12)c1ccccc1 [Cefaclor] | 12.45 ± 0.095 | -0.66 | 0.23 | 0.82 | 0.49 | – | 0.52 | 0.64 | 0.41 | 0.24 | -0.05 | -0.22 | – | 0.37 | – | – | 0.46 |
| C#C[C@]1(O)CC[C@H]2[C@@H]3CCc4cc(OC)ccc4[C@H]3CC[C@@]21C [Mestranol] | 12.4 ± 0.25 | 0.82 | – | – | -0.4 | – | -0.14 | -0.5 | – | -0.68 | -0.16 | -0.61 | – | -0.58 | -0.31 | – | -1.19 |
| OC[C@H]1O[C@H](OCC2O[C@@H](O)[C@H](O)[C@@H](O)[C@@H]2O)[C@H](O)[C@@H](O)[C@H]1O (some centres not stated) [Melibiose] | 12.5 ± 0.29 | – | – | – | -0.36 | – | -0.85 | -0.15 | – | – | 0.32 | -0.58 | 1.11 | 0.46 | 0.14 | 1 | 0.28 |
| CC(C)c1nc(N(C)S(C)(=O)=O)nc(-c2ccc(F)cc2)c1/C=C/[C@@H](O)C[C@@H](O)CC(=O)O [Rosuvastatin] | 11.22 ± 0.092 | -2.69 | 2.53 | -1.39 | 4.84 | 1.31 | 0 | 2.17 | 1.77 | 1 | 5.32 | 1.68 | 3.7 | 2.38 | 1.84 | 2.76 | – |
| CCCCN(CCCC)CC(O)c1cc(Cl)cc2c1-c1ccc(Cl)cc1/C2=C/c1ccc(Cl)cc1 (configuration not stated) [Lumefantrine] | 12.4 ± 0.14 | -1 | -0.76 | 1.6 | 0.2 | 0.38 | -0.24 | 0.53 | 0.43 | 2.56 | -0.58 | -0.32 | -0.39 | 1.37 | 0.62 | -0.39 | – |
| COc1cc(O)c(C(=O)Nc2nc(C(=O)NCCN(C(C)C)C(C)C)cs2)cc1OC [Acotiamide] | 12.14 ± 0.12 | -0.88 | – | -0.39 | – | – | 1.66 | 0.64 | -0.06 | 0.28 | 1.99 | 1.61 | 0.73 | 0.93 | 1.3 | 1.15 | 0.17 |
| O=C(N[C@H](CO)[C@H](O)c1ccc([N+](=O)[O-])cc1)C(Cl)Cl [Chloramphenicol] | – | -0.39 | 0.12 | – | -0.01 | – | 0.1 | -0.25 | – | -0.39 | 0.18 | -0.24 | 0.01 | – | 0.23 | – | 0.86 |
| CC(=O)O[C@H]1C[C@@H]2CC[C@@H]3[C@H](CC[C@@]4(C)[C@H]3C[C@H]([N+]3(C)CCCCC3)[C@@H]4OC(C)=O)[C@@]2(C)C[C@@H]1N1CCCCC1 [Vecuronium Bromide] | 12.4 ± 0.31 | 0.67 | 0.57 | -0.48 | – | – | -1.11 | -0.57 | -0.65 | – | – | -0.64 | – | 0.09 | -0.05 | 0.24 | -0.47 |
| O=C1c2c(O)ccc(O)c2C(=O)c2c(NCCNCCO)ccc(NCCNCCO)c21 [Mitoxantrone 2HCl] | 12.9 ± 0.15 | -2.59 | 5.53 | -1.69 | 21.2 | – | -5.45 | -7.73 | 26.5 | -8.31 | 20.9 | 54.8 | – | -6.42 | -5.01 | -2.13 | -14 |
| CCN(CC)CCOC(=O)c1ccc(N)cc1 [Procaine] | 12.2 ± 0.13 | 0.34 | -0.42 | 1.32 | -0.4 | 0.48 | -0.46 | -0.99 | 0.81 | 0.14 | – | -1.15 | -1.03 | 0.39 | 0.13 | -0.71 | – |
| O=C1c2cccc3c2[C@H](CCC3)CN1[C@@H]1CN2CCC1CC2 [Palonosetron HCl] | 11.92 ± 0.064 | 0.21 | -0.13 | – | -0.32 | – | – | – | 0.33 | 0.37 | -0.31 | -0.05 | – | -0.03 | -0.02 | -0.14 | -0.37 |
| Cc1nc2n(c(=O)c1CCN1CCC(c3noc4cc(F)ccc34)CC1)CCCC2O (configuration not stated) [Paliperidone] | 12 ± 0.24 | 0.1 | -0.99 | 0.75 | -0.95 | – | -0.14 | 0.04 | 0.19 | 0.49 | -1.06 | -0.96 | – | 0.09 | -1.04 | -0.53 | 0.41 |
| CCCCCc1ccc(C)cc1O [Amylmetacresol] | 12.4 ± 0.14 | -0.1 | 0.4 | 0.39 | -0.64 | – | -0.71 | -0.5 | -0.1 | -0.13 | -0.02 | 0.35 | – | -0.2 | 0.11 | – | -0.65 |
| C[C@]12CC[C@@H]3c4ccc(O)cc4CC[C@H]3[C@@H]1CC[C@@H]2O [Estradiol] | 12.7 ± 0.21 | 0.44 | -0.14 | 0.01 | 0.3 | -0.02 | -0.16 | -0.39 | -1.02 | -0.27 | -0.05 | 0.9 | -0.66 | -0.92 | 0.18 | 1.17 | – |
